This note sets out measurements from PubChem BioAssay (NCATS).

Several values for one entry are separate records, joined by “and”; a condition that tells them apart may be missing. Equal entries are not always repeated. Results filed as inconclusive are left out. Activity calls are given as the source filed them. Unless noted, calls follow the shape of the dose curve; as a rule, active = well fitted curve in the direction sought with a large enough effect; inconclusive = small, poorly fitted or top-dose-only effect, or another doubt; inactive = no such curve, though single readings can be large; an effect the other way counts as inactive or inconclusive.

A short description of experiment [1]: AP1 Signaling Pathway (AID 357; active = well fitted curve in either direction with a large enough effect, not every such curve was filed as active;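 also: ME-180 reporter cells stimulated with EGF at its EC50 level; % is scaled to controls: 0 for no effect and ±100 for the full control effect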). The settings on record: ME-180 AP-1-bla reporter, EGF-induced, beta-lactamase ratio, 5 h. The essentials: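 Modulation of EGF-driven AP-1 transcription was assessed with a beta-lactamase reporter in ME-180 cells. Compound and EC50 EGF were co-incubated 5 hours at 37 °C before 2.5-hour CCF4 loading at room temperature and dual-emission reading.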

Experiment [2] deals with Cytochrome P450 1A2 (Homo sapiens) (UniProt P05177). The experiment can be described thus: p450-cyp1a2 (AID 410; calls by dose curve;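 also: -100% = full effect of reference inhibitor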). The settings on record: recombinant CYP1A2, luciferin-ME demethylation, luminescence; series mostly up to 57 µM. The essentials: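 Luminescent readout of luciferin formed from Luciferin-ME by human CYP1A2; data normalized against complete inhibition by 57 uM furafylline. Enzyme 20nM, substrate 100uM at Km, 100mM KPO4 buffer, 60 min reaction at room temperature.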
Cytochrome P450 1A2 (Homo sapiens), sequence (P05177 whole entry, looked up): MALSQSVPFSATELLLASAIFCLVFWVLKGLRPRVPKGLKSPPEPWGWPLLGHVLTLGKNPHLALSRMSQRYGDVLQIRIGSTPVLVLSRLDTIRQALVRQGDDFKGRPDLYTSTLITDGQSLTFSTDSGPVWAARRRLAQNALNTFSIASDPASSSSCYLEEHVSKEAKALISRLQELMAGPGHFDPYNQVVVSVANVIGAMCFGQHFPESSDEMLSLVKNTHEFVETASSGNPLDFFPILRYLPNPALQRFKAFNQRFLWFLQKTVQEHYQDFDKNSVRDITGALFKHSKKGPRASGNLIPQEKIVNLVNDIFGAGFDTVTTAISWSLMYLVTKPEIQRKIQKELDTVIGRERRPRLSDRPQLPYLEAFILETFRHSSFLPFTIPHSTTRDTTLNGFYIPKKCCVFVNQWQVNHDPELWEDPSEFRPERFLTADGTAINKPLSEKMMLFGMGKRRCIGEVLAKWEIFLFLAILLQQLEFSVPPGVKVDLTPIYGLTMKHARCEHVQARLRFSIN

A short description of experiment [3]: NFAT Signaling Pathway (AID 444; active = well fitted curve in either direction with a large enough effect, not every such curve was filed as active;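 also: carbachol stimulus at about its EC50 of 1 µM final; % is scaled to controls: 0 for no effect and ±100 for the full control effect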). The note with it: Jurkat NFAT-bla M1, carbachol, beta-lactamase ratio, 5 h. An outline of the steps:
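Jurkat cells with NFAT-driven β-lactamase reporter and co-expressed M1 receptor, stimulated with carbachol (final 1 uM, ~EC50), compound titration, 5 h at 37 °C. CCF4 loaded 1 h at RT; 460/530 nm ratio gave %activity and AC50.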

A short description of experiment [4]: Stat Signaling Pathway (AID 446; active = well fitted curve in either direction with a large enough effect, not every such curve was filed as active;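 also: ME-180 cervical cancer cells given 40 pM IL-6 alongside compound; SIE-controlled beta-lactamase reporter measured as 460/530 nm FRET emission ratio; % is scaled to controls: 0 for no effect and ±100 for the full control effect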). The settings on record: ME-180 SIE beta-lactamase reporter, IL-6 stimulated, 5 h. The essentials:
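Reporter line: ME-180 cervical carcinoma, SIE-beta-lactamase. Treatment: compound with 40 pM IL-6, 5 hrs, 37 C, in low-serum OPTI-MEM with 10 mM HEPES pH 7.3. Detection: 460/530 nm fluorescence.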

Experiment [5] has as its target Glucocorticoid receptor (Homo sapiens) (UniProt P04150). Put plainly: GR-GFP Redistribution (AID 450;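 active = compounds whose dose series gives a full or clear partial fitted curve of increased nuclear translocation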; also: potency is read from the fitted curve at half-maximal effect). The settings on record: U2OS GR-GFP nuclear translocation, laser cytometry, 2 h.
For experiment [6] the target is unchanged. Put plainly: GR-EFC Redistribution (AID 451; calls by dose curve; also: potency is read from the fitted curve at half-maximal effect). The settings on record: CHO-K1 GR-EFC translocation, beta-gal luminescence, 2 h. An outline of the steps:
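CHO-K1 cells expressing nuclear EA and GR-ED fragments of b-gal; compounds titrated up to 46 uM final, 2 h at 37 C. GR nuclear translocation read as complemented b-gal luminescence after 1 h RT detection.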

Experiment [7] concerns the target Mitogen-activated protein kinase 10 (Mus musculus) (UniProt Q61831). Put plainly: JNK3 AlphaScreen Assay (AID 530; active = well fitted curve in either direction with a large enough effect, not every such curve was filed as active;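 also: kinase came from lysate of stimulated human HepG2 cells; signal reports phosphorylation of biotinylated GST-cJun 1-79 at Ser73 with 10 µM ATP; % is scaled to controls: 0 for no effect and ±100 for the full control effect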). The settings on record: JNK3 lysate, c-Jun phosphorylation; series mostly up to 57.1 µM. An outline of the steps:
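Pre-activated (IL-1β/TNFα) JNK3 in HepG2 lysates phosphorylates biotin-GST-cJun(1-79), 10 uM ATP; anti-phospho-cJun(Ser73) AlphaScreen read at room temperature, pH 7.6 Tris buffer. Compounds pre-incubated 15 min as titrations.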

Experiment [8] deals with 3',5'-cyclic-AMP phosphodiesterase 4B (Homo sapiens) (UniProt Q07343). Put plainly: qHTS Assay for Inhibitors of PDE-IV (AID 607; active = well fitted activation curve with a large enough effect in the main read-out, with a control signal flat, not every such curve was filed as active; also: % of control where 0% means no effect). The note with it: HEK293 ACTOne CNG channel cells, membrane potential fluorescence; series mostly up to 22.9 µM. An outline of the steps:
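Cell-based read-out of cAMP via a modified cyclic nucleotide-gated channel and membrane potential dye (535/590 nm) in HEK293 cells expressing PDE4 endogenously. Compounds tested up to 22.9 uM final; 100 uM RO 20-1724 reference.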

Experiment [9] concerns the target Pyruvate kinase (Leishmania mexicana) (UniProt Q27686). The experiment can be described thus: qHTS Validation Assay for Inhibitors of Leishmania Mexicana Pyruvate Kinase (AID 945).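 Also: 0% = DMSO only neutral control wells.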 The note with it: purified L. mexicana pyruvate kinase, enzyme activity, E451W mutant enzyme; series mostly up to 57.5 µM. The essentials:
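qHTS eight-point titrations against 0.2 nM LmPYK (E451W) in imidazole buffer pH 7.2 with 0.5 mM PEP, 0.1 mM ADP; 1 h, room temperature. Readout: PKLight luminescence, normalized to neutral DMSO wells.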

Experiment [10] addresses Alpha-galactosidase A (Homo sapiens) (UniProt P06280). The experiment can be described thus: Counterscreen for Glucocerebrosidase Inhibitors: qHTS Assay for Human alpha-Galactosidase at pH 4.5 (AID 992). Also: 0% is about no effect. The note with it: purified enzyme, fluorogenic substrate; series mostly up to 76.9 µM. The essentials: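 Quantitative HTS: compounds tested from 0.7 nM up to 77 uM against 2 nM enzyme with 80 uM 4-MU alpha-D-galactopyranoside. The 20 min room-temperature reaction is stopped with 1M NaOH/1M glycine, pH 10.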

Experiment [11] deals with alpha-glucosidase (Oryza sativa, rice) (UniProt Q653V4). The experiment can be described thus: Counterscreen for Glucocerebrosidase Inhibitors: qHTS Assay for Rice alpha-Glucosidase at pH 5.0 (AID 997).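 Also: 0% = full activity with enzyme and -100% = basal without enzyme.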 The note with it: rice alpha-glucosidase enzyme activity; series mostly up to 76.9 µM. An outline of the steps: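 Rice alpha-glucosidase (4 nM final) with 400 uM 4-methylumbelliferyl-alpha-D-glucopyranoside in citrate buffer pH 5.0, 20 min at room temperature, stopped at pH 10; fluorescence 365/440 nm, compounds 0.7 nM–77 uM, AC50 from Hill fits.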

The nature of experiment [12]: qHTS Assay for Lipid Storage Modulators (AID 1519; calls by dose curve). The settings on record: Drosophila S3 cells, BODIPY lipid droplet/cell ratio, laser cytometry, cells loaded with oleic acid; for activity change, negative = inhibition: at 25.7 µM (top of the series). An outline of the steps:
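Cells seeded at 5,000 per well were treated with compounds over a concentration series and loaded with oleic acid (400 uM, as added). Lipid droplet fluorescence (488 nm excitation, 500-530 nm channel) was read by laser-scanning cytometry and normalized to 20 uM Triacsin C.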

In experiment [13] the target is ATP-dependent 6-phosphofructokinase (Trypanosoma brucei brucei) (UniProt O15648). The experiment can be described thus: qHTS Assay to Find Inhibitors of T. brucei phosphofructokinase: hit validation (AID 492961). The settings on record: T. brucei PFK, ADP-Glo luminescence; series mostly up to 24.3 µM. An outline of the steps: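 Compounds titrated; %activity normalized to 0x and 1x enzyme controls, curve-fitted. Readout: ADP-Glo luminescence after 45 min room-temperature reaction of 1.25 nM PFK, 0.1 mM ATP, 0.5 mM F6P, pH 8.0.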
ATP-dependent 6-phosphofructokinase (Trypanosoma brucei brucei), sequence (O15648 whole entry, looked up): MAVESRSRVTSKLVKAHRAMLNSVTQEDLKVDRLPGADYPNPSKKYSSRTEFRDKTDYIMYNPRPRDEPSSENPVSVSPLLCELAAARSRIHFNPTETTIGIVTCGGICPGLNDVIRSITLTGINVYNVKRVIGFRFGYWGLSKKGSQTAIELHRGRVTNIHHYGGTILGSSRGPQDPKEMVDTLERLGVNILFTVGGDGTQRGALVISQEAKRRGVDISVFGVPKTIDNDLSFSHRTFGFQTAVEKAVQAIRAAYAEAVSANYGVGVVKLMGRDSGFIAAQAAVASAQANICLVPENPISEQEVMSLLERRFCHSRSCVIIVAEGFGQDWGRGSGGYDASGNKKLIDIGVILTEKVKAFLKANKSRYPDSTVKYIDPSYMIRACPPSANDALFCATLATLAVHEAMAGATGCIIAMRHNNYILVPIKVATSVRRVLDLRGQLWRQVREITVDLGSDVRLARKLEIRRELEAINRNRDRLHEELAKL

For experiment [14], the target named is Ubiquitin carboxyl-terminal hydrolase 1 (Homo sapiens) (UniProt O94782). Put plainly: Inhibitors of USP1/UAF1: Pilot qHTS (AID 504865).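 Also: rhodamine fluorescence freed from ubiquitin-rhodamine substrate followed over time; top concentration of the series differs between compounds; % is scaled to controls: 0 for no effect and ±100 for the full control effect; nearly all actives have a fitted effect of over 35% in size.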 The settings on record: purified USP1/UAF1, Ub-rhodamine cleavage fluorescence; series mostly up to 54.9 µM. An outline of the steps: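 USP1/UAF1 complex (1nM) preincubated with compound 15 min at room temperature, then Ub-Rho substrate (150nM final) added. Fluorescence read kinetically at 480/540 nm, 6 reads every 60 seconds. Buffer: 50mM HEPES pH 7.8, 0.5mM EDTA, 0.1 mg/ml BSA, 1mM TCEP, 0.01% Tween-20.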
Ubiquitin carboxyl-terminal hydrolase 1 (Homo sapiens), sequence (O94782 whole entry, looked up): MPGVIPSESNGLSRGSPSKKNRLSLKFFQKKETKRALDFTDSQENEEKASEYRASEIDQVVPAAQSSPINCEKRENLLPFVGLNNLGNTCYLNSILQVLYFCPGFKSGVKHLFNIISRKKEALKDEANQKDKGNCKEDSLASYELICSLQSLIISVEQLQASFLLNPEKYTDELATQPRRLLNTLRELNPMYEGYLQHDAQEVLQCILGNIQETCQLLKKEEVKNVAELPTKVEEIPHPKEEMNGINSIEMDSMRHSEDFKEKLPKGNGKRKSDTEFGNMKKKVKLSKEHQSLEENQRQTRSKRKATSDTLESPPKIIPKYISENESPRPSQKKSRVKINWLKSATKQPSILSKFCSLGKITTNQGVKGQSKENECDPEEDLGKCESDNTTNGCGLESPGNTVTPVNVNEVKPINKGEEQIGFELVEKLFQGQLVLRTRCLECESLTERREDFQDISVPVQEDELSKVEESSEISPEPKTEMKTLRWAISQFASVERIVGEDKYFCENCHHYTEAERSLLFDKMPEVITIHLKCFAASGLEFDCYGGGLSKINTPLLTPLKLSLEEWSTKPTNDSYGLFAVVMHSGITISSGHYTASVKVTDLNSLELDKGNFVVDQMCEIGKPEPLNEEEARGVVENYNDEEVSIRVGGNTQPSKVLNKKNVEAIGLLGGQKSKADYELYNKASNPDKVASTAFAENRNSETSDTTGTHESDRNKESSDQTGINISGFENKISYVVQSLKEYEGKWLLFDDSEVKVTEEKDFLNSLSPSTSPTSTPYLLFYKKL

The target of experiment [15] is Luciferin 4-monooxygenase (Photinus pyralis) (UniProt P08659). Put plainly: Biochemical firefly luciferase enzyme assay for NPC (AID 624030).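 Also: purified P. pyralis luciferase at 10 nM with luciferin and ATP substrate; 0% = DMSO and -100% = full luciferase inhibition by PTC124 control; nearly all actives have a fitted effect of over 70% in size.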 The note with it: purified P. pyralis luciferase, luminescence, 5 min; series mostly up to 58.6 µM. An outline of the steps:
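Purified P. pyralis luciferase at 10 nM in 50 mM Tris Acetate (final), luminescence read within 5 minutes of enzyme addition to compounds. Activity normalised to PTC124 versus DMSO; concentration-response curves classed by r2, magnitude and activity.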

Experiment [16] can be described thus: qHTS profiling for inhibitors of Plasmodium falciparum proliferation (AID 504749). Also: potency is read from the fitted curve at half-maximal effect.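 As to activity, negative = inhibition: 0% = DMSO vehicle and full inhibition = artemisinin control.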 As to all read-outs here: nearly all actives have a fitted effect of over 60% in size. The settings on record: P. falciparum in erythrocytes, SYBR Green DNA, 72 h; for activity, negative = inhibition: at 28.7 µM (top of the series). An outline of the steps: (§1)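 P. falciparum-infected erythrocytes (0.3% parasitemia, 2.5% hematocrit) incubated with compound 72 h at 37 C, 5% CO2. Parasite DNA detected by SYBR Green after lysis, overnight at room temperature; normalised to 0.29 uM artemisinin and DMSO.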

The next experiment has as its system AS120. Described as above. The note with it: P. falciparum in erythrocytes, SYBR Green DNA, 72 h; series mostly up to 28.7 µM. The essentials:
as §1

A further experiment has as its system CP238. The experiment is described as above. The note with it: P. falciparum in erythrocytes, SYBR Green DNA, 72 h; series mostly up to 12.8 µM. The essentials: as §1
A further experiment deals with CP265. The description is as above. The note with it: P. falciparum in erythrocytes, SYBR Green DNA, 72 h; series mostly up to 12.8 µM. The essentials:
as §1

Another experiment has as its system FAB9. Described as above. The note with it: P. falciparum in erythrocytes, SYBR Green DNA, 72 h; series mostly up to 12.8 µM. The essentials: as §1
The mark [17] stands for this setting: measured here: cell count channel max response.
Where [18] appears, read: measured here: lipid channel max response.

Alpha-galactosidase A (Homo sapiens), sequence (P06280 whole entry, looked up): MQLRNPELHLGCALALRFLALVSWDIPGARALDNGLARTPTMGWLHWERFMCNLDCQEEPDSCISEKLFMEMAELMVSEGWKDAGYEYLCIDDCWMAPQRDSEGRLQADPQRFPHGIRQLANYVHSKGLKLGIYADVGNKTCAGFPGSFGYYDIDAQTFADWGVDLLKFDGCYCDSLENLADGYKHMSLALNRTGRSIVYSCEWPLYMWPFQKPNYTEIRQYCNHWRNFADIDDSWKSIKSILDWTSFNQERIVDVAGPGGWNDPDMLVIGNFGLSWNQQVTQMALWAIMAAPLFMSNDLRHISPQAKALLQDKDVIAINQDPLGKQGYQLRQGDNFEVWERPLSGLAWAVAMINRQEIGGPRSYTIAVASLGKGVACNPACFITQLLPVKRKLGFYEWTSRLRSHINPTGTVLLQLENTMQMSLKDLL
Pyruvate kinase (Leishmania mexicana), sequence (Q27686 2-499 E452W): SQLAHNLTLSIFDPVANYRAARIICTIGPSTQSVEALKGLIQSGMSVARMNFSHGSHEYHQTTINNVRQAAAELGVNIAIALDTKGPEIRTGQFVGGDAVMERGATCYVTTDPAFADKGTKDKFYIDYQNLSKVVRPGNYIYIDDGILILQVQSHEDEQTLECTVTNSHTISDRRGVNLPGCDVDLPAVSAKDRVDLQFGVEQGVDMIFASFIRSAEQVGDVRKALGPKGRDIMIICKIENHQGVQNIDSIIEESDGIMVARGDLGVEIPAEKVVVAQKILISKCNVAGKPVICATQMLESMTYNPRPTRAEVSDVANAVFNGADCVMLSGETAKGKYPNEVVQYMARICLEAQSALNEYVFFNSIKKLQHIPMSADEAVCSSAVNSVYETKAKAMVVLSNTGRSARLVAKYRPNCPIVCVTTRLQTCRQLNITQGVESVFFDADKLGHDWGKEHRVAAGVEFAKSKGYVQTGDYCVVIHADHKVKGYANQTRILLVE
Glucocorticoid receptor (Homo sapiens), sequence (P04150 whole entry, looked up): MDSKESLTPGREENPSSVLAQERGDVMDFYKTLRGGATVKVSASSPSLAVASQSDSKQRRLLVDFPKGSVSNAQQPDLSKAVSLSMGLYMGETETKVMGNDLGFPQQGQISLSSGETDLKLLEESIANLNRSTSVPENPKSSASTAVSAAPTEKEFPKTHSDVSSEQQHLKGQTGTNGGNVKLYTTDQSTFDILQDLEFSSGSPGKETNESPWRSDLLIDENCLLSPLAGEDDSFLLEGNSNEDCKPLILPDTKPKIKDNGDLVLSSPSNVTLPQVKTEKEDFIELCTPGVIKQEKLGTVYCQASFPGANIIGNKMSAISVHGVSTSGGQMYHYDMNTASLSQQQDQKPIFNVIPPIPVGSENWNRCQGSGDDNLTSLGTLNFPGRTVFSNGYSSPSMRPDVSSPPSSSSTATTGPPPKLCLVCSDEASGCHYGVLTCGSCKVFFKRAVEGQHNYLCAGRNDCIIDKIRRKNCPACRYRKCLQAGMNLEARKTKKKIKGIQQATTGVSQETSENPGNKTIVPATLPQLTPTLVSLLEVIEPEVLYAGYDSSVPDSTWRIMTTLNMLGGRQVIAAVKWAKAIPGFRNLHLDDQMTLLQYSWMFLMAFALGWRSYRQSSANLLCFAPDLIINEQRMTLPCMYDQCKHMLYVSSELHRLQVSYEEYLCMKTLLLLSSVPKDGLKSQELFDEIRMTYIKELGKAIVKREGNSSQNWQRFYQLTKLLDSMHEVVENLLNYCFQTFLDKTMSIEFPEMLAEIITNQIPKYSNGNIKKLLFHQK
3',5'-cyclic-AMP phosphodiesterase 4B (Homo sapiens), sequence (Q07343 whole entry, looked up): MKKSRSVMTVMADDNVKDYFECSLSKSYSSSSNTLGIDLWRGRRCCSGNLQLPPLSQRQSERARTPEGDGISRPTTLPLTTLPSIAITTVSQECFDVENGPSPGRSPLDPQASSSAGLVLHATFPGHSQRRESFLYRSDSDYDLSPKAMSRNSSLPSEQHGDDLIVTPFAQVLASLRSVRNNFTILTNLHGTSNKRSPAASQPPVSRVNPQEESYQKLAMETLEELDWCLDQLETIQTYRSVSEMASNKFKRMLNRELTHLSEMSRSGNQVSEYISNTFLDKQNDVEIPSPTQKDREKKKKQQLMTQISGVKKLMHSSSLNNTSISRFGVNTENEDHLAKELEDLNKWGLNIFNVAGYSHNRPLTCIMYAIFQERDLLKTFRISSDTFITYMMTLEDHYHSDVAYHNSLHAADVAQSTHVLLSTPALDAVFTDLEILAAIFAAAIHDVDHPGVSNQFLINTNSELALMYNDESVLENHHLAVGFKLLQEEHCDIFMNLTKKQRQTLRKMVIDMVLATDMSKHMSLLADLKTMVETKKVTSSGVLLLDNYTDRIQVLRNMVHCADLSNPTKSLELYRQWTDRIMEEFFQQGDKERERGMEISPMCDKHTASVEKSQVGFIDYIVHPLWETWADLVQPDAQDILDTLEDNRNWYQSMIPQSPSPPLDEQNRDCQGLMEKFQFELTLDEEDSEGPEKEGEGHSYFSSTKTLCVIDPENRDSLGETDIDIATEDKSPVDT
Luciferin 4-monooxygenase (Photinus pyralis), sequence (P08659 whole entry, looked up): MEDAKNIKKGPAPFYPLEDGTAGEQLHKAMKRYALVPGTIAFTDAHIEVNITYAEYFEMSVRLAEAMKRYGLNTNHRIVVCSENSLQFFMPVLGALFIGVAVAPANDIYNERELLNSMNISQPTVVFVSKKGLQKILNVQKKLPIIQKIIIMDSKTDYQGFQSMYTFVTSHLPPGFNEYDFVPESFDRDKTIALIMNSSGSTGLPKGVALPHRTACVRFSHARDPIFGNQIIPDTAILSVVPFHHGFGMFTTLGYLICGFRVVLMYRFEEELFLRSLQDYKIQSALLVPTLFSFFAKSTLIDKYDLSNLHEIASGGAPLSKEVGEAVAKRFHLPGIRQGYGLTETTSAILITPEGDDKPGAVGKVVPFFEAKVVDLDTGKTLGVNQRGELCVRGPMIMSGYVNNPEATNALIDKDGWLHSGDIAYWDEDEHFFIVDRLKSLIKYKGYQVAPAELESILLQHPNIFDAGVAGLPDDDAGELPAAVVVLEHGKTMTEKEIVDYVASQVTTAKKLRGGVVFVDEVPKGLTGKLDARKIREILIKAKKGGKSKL

For the compound `CCn1cc(C(=O)O)c(=O)c2cc(F)c(N3CCN[C@@H](C)C3)c(F)c21`, the activity change, negative = inhibition is -0.628% (inactive) in experiment [1] (at 17.2 µM (top of the series)); 12.1% (inactive) in experiment [1] (at 38 µM (top of the series)); -8.67% (inactive) in experiment [3] (at 17.2 µM (top of the series)); -2.78% (inactive) in [3] (at 38 µM (top of the series)); -0.691% (inactive) in experiment [12]. The Potency result (in [2]; in [7]; in experiment [8]; in experiment [14]; in the experiment on AS120; with CP238) was “inactive” throughout. For the same compound, the Potency result in the experiment with CP265 and with FAB9 was “inactive” in each case. The activity, negative = inhibition in experiment [4] (at 17.2 µM (top of the series)) is 9.73% (inactive); in experiment [4] (at 38 µM (top of the series)), 26.7% (inactive); in experiment [16] (parasite line A), 5.09% (inactive); in experiment [16] (parasite line B), 0.537% (inactive). The Potency in experiment [5] is > 46 µM (inactive) and > 20.6 µM (inactive); in experiment [6], > 46 µM (inactive) and > 20.6 µM (inactive). Besides, the compound was called inactive in [9], in [10], in experiment [11], in experiment [13] and in [15]. The max response in experiment [12] (setting [17]) is -2.23%; in experiment [12] (setting [18]), -3.89%.

Consider `NC(=O)c1cc[n+](CC2=C(C(=O)O)N3C(=O)[C@@H](NC(=O)[C@H](c4ccccc4)S(=O)(=O)[O-])[C@@H]3SC2)cc1`, for which the activity change, negative = inhibition in [1] (at 17.2 µM (top of the series)) was 2.93% (inactive); in experiment [1] (at 38 µM (top of the series)), -7.21% (inactive); in experiment [3] (at 17.2 µM (top of the series)), 5.18% (inactive); in experiment [3] (at 38 µM (top of the series)), 3.09% (inactive); in experiment [12] it was -1.52% (inactive). Besides, the Potency result in experiment [2], in experiment [7], in [8] and in [14] was “inactive” in each case. For the same compound, the compound was called inactive in experiment [9], in [10], in experiment [11], in [13] and in experiment [15]. Besides, the figures for the max response in [12] (setting [17]) and in experiment [12] (setting [18]) were -10.2% and -11.3%, respectively. Besides, the Potency in experiment [16] (parasite line A) was 3.55 µM (active); in [16] (parasite line B), 3.55 µM (active); in the experiment on AS120 it was 3.16 µM (active); with CP238 it was 3.55 µM (active); in the experiment with CP265, 1.41 µM (active); in the experiment with FAB9 it was 3.16 µM (active).

For `CC(C)NC[C@H](O)c1cc(O)cc(O)c1`, the activity change, negative = inhibition in experiment [1] (at 17.2 µM (top of the series)) was -17.9% (inactive); in experiment [1] (at 38 µM (top of the series)) it was -18.1% (inactive); in experiment [3] (at 17.2 µM (top of the series)), -4.38% (inactive); in experiment [3] (at 38 µM (top of the series)), 2.58% (inactive); in [12] it was -2.07% (inactive). The Potency result (in [2]; in experiment [7]; in experiment [8]; in experiment [14]; in the experiment on AS120; in the experiment on CP238) was “inactive” each time. Moreover, the Potency entry in the experiment with CP265 and in the experiment with FAB9 was “inactive” throughout. For the same compound, the figures for the activity, negative = inhibition in experiment [4] (at 7.69 µM (top of the series) unless noted), in [16] (parasite line A) and in experiment [16] (parasite line B) were 14.6% [at 17.2 µM] (inactive), 15.2% (inactive) and 4.36% (inactive), respectively. In addition, the call in [9], in [10], in [11], in [13] and in experiment [15] was inactive. Further, the max response is 14.3% in experiment [12] (setting [17]) and 12.4% in experiment [12] (setting [18]).

With `CC(=O)[C@@H]1CC[C@@H]2[C@@H]3CCC4=CC(=O)CC[C@@]4(C)[C@H]3CC[C@]21C`, the activity change, negative = inhibition in experiment [1] (at 17.2 µM (top of the series)) was 2.95% (inactive); in experiment [1] (at 38 µM (top of the series)), 10.7% (inactive); in experiment [3] (at 17.2 µM (top of the series)) it was -20.4% (inactive); in experiment [3] (at 38 µM (top of the series)), -21.5% (inactive); in experiment [12] it was -4.74% (inactive). The Potency result in experiment [2], in [7] and in experiment [8] was “inactive” throughout. In addition, the activity, negative = inhibition in experiment [4] (at 17.2 µM (top of the series)) is -0.332% (inactive); in experiment [4] (at 38 µM (top of the series)), 9.04% (inactive). The max response in experiment [12] (setting [17]) is -9.33%; in [12] (setting [18]) it was -17.9%.
